Results as given in the supplement of paper PMC6555819.

Tested on: VDR:RXRa (NR concentration 270 nM, RXRa partner concentration 90 nM)
Test: PBM binding z-score (relative to random genomic background probes); higher = stronger binding; sequences stand for … in GC…GCGATTGACAGCGTAGAATGAAGG
Description: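 Protein-binding microarray (Agilent 4x180K custom design, double-stranded 60-nt probes: 5' GC cap, 34-nt variable region, 24-nt constant primer region; full probe sequence given). Purified or IVT nuclear receptor:RXRα heterodimers (3:1 NR:RXRα, mostly 270:90 nM) or homodimers were incubated for 1 h in PBS with 2% milk and no ligand, then detected with Alexa488 antibodies. Fluorescence from o1-orientation probes (~5 replicates averaged) was converted to z-scores against 500 random hg19 background probes. Variable regions are seed direct-repeat (DR0–DR5) sites, all their single-nucleotide variants and half-site ablations.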

Sequence | PBM binding z-score
CGTCCAAGGTCAATTCTAGGTCAGTGAAAGCATT | 4.61
CCTACTGGGCCAAGGTCATTGACCAGTCAAAGCA | 3.38
CGTCCAAGGTCATAAGAGGTCAGTGAAGACAGAT | 6.96
CCGAGTAGGTTACGAGGGGGCTTTCAGTGCGAAT | 2.13
CCTACTGGGCCAAAGGTCAGTGATTCCAATGCTC | 2.88
CGAACTACGTCAAAGGACAGTGAAAGGCGACGTA | -0.443
CGTCAAAGTTCATGGTAACGTAACAGAAAGCAGC | 4.33
CGAACTAGGTCAAAGGACAGTGACAGGCGACGTA | 1.47
GCTATTAGGTGAAAGGGCAACCGAATGATTCTCG | 0.806
CGTCGAAGGTCAATGCTAGGTCAGTGAAAGCATT | 4.47
CGTCCAAGGTAAATGCTAGGTCAGTGAAAGCATT | 0.355
CGAACTAGGTCACCAGGACTGTGAAGAGGTTGGA | 2.26
CTAACTAGGTCACCGGAAGGTCAAAGTCCGCATG | 6.08
CGAAATAGGTCAAAGGACAGTGAAAGGCGACGTA | 2.5
AATACAGGGTCACTAGGCCCGAGTAGGTACGAAT | 3.96
CGAACTAGGTCAGCAGGACAGTGAAGAGGTTGGA | 0.428
CGAAGTAGGTCAAAGGACAGTGAAAGGCGACGTA | 1.9
GATACAGGGTCAGCTAGAGGTCAGAGTATGGAAA | 6.14
CGAACTAGGTAAAGGACAGTGAATCTCCGCACGC | -0.323
TCTACTTGGTCACGGAGGTCACACACGACGGGTA | 5.85

Sequence | PBM binding z-score
TAGCCTAGGTCAAGCGGGCCAGTATAGTGTCGGC | 2.6
ATATGTAGATTAGGGTCATTCAGAAAGTAGGGAA | 4.06
TAGCCTAGGTCATTCAGGGGGCAGTATAGAAAGC | 4.82
ACTCGGAGGACAAAGGTCACAGCTACGCCAGTGA | 4.95
CCTACTGGGCCATTAAGAGGTCATTGATCATATG | 3.95
CCGAGTAGGTTACGAGGGGGCCTTCAGTGCGAAT | 1.73
CGAACCAGGTCAAAGGACAGTGAAAGGCGACGTA | 2.44
CGAACTAGGTCAAAGGAGAGTGAAAGGCGACGTA | 0.961
CTATGTAGGTTAAGGCGGTCATTCAGTTTGAAAG | 3.84
CTATGTAGGTAAAGGGGGTCATTCAGTTTGAAAG | 6.95
CGAACTAGGTCACCATGACAGTGAAGAGGTTGGA | 1.78
CCAACTAGGTCACCAGGACAGTGAAGAGGTTGGA | 1.99
AACGAAAGGTCGACGAGGTGAGTATACACCGTTT | 5.12
CAAACTAGGTCACAGAGGTCAACGTCCGTGCGTA | 7.74
TGTCAGAGTTCAAAGGTAACGTAAGTATCCACAC | 5.75
TCGAGTAGGTTACGGGAGCATTCAGGGATGAAGA | 0.0873
TAGCCTAGGTCATAGGGCCAGTATAGTACGCATC | 1.96
CGAACTAGGTCAAAGGGCAGTGAAAGGCGACGTA | 2.63
CTAGGTAGGTTAAGGGGGTCATTCAGTTTGAAAG | 7.24
CTATGTAGGTTATGGGGGTCATTCAGTTTGAAAG | 7.53
